In all, about 2,900 compounds were measured (“NF-kB SEAP reporter activity, fold change vs agonist alone”: median about 0.99, highest 2% from about 2.6 on). The sample holds the highest values, similar compounds and a random draw of the others, so the mix is not that of the screen.
Assays:
RAW-Dual [1] = assay: NF-kB SEAP reporter activity, fold change vs agonist alone; higher = enhanced NF-kB activity; conditions: library stock concentration (final ~1000-fold dilution): 10 mM
Summary of the method: (§1)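 RAW-Dual macrophages (50,000 cells/well in DMEM, 384-well plates) received 50 nL of library stock by pin tool, then a PRR agonist 1 h later, and were kept at 37 °C, 5% CO2. After 20 hours, supernatant was read for IRF by QuantiLuc luminescence and for NF-κB by QuantiBlue absorbance at 620 nm. Reporter activity is fold change over agonist-alone wells. Cytotoxic wells had IncuCyte confluency below 70% of agonist controls in both mask sets.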

RAW-Dual [2] = assay: NF-kB SEAP reporter activity, fold change vs agonist alone; cytotoxicity flag (confluency mask): not cytotoxic; higher = enhanced NF-kB activity
Summary of the method: as §1

RAW-Dual [3] = assay: NF-kB SEAP reporter activity, fold change vs agonist alone; cytotoxicity flag (confluency mask): cytotoxic (confluency <70% of control); higher = enhanced NF-kB activity
Summary of the method: as §1

[4] = cytotoxicity flag (confluency mask): not cytotoxic, agonist: Imiquimod (TLR7) […]
[5] = cytotoxicity flag (confluency mask): not cytotoxic, agonist: MPLA (TLR4) […]
[6] = agonist: ODN 1826 (TLR9) 0.5 ug/mL
[7] = agonist: Pam2CSK4 (TLR2/6) 0.1 ug/mL
[8] = agonist: Pam3CSK4 (TLR2/1) 0.1 ug/mL
[9] = cytotoxicity flag (confluency mask): cytotoxic (confluency <70% of control), agonist: Imiquimod (TLR7) […]
[10] = cytotoxicity flag (confluency mask): cytotoxic (confluency <70% of control), agonist: MPLA (TLR4) […]

COC1C(=O)C2(C)C(OC)CC3OCC3(OC(C)=O)C2C(OC(=O)c2ccccc2)C2(O)CC(OC(=O)C(O)C(NC(=O)OC(C)(C)C)c3ccccc3)C(C)=C1C2(C)C (stereo unspecified)
NF-kB SEAP reporter activity (RAW-Dual [1]; [4]): 1.57 | NF-kB SEAP reporter activity (RAW-Dual [1]; [5]): 1.25

COC1C(=O)C2(C)C(OC)CC3OCC3(OC(C)=O)C2C(OC(=O)c2ccccc2)C2(O)CC(OC(=O)C(O)C(NC(=O)OC(C)(C)C)c3ccccc3)C(C)=C1C2(C)C (stereo unspecified) (library stock concentration (final ~1000-fold dilution): 10 mM)
NF-kB SEAP reporter activity (RAW-Dual [2]; agonist: LPS (TLR4) 0.1 ug/mL): 1.71 | NF-kB SEAP reporter activity (RAW-Dual [2]; [6]): 1.2 | NF-kB SEAP reporter activity (RAW-Dual [2]; [7]): 1.01 | NF-kB SEAP reporter activity (RAW-Dual [2]; [8]): 0.912

Cc1cccc(Nc2nc(-c3ccncc3)cs2)c1
NF-kB SEAP reporter activity (RAW-Dual [1]; [4]): 1.89 | NF-kB SEAP reporter activity (RAW-Dual [1]; [5]): 2.08

Oc1ccc(Nc2nc(-c3ccc(Cl)cc3)cs2)cc1 (library stock concentration (final ~1000-fold dilution): 10 mM)
NF-kB SEAP reporter activity (RAW-Dual [2]; agonist: LPS (TLR4) 0.1 ug/mL): 0.311 | NF-kB SEAP reporter activity (RAW-Dual [2]; [6]): 0.27 | NF-kB SEAP reporter activity (RAW-Dual [2]; [7]): 0.227 | NF-kB SEAP reporter activity (RAW-Dual [2]; [8]): 0.157

Oc1ccc(Nc2nc(-c3ccc(Cl)cc3)cs2)cc1
NF-kB SEAP reporter activity (RAW-Dual [1]; [4]): 0.665 | NF-kB SEAP reporter activity (RAW-Dual [1]; [5]): 0.836

Cc1cccc(Nc2nc(-c3ccncc3)cs2)c1 (library stock concentration (final ~1000-fold dilution): 10 mM)
NF-kB SEAP reporter activity (RAW-Dual [2]; agonist: LPS (TLR4) 0.1 ug/mL): 2.85 | NF-kB SEAP reporter activity (RAW-Dual [2]; [6]): 1.3 | NF-kB SEAP reporter activity (RAW-Dual [2]; [7]): 0.662 | NF-kB SEAP reporter activity (RAW-Dual [2]; [8]): 1

O=C(NCc1cccc(O)c1)Nc1nc(-c2ccncc2)cs1
NF-kB SEAP reporter activity (RAW-Dual [1]; [4]): 1.3 | NF-kB SEAP reporter activity (RAW-Dual [1]; [5]): 1.45

O=C(NCc1cccc(O)c1)Nc1nc(-c2ccncc2)cs1 (library stock concentration (final ~1000-fold dilution): 10 mM)
NF-kB SEAP reporter activity (RAW-Dual [2]; agonist: LPS (TLR4) 0.1 ug/mL): 1.01 | NF-kB SEAP reporter activity (RAW-Dual [2]; [6]): 1.21 | NF-kB SEAP reporter activity (RAW-Dual [2]; [7]): 1.24 | NF-kB SEAP reporter activity (RAW-Dual [2]; [8]): 1.88

CCCOc1ccc(S(=O)(=O)NCCC2CCCN2C)cc1-c1nc(=O)c2c([nH]1)c(CCC)nn2C (stereo unspecified) (library stock concentration (final ~1000-fold dilution): 10 mM)
NF-kB SEAP reporter activity (RAW-Dual [2]; agonist: LPS (TLR4) 0.1 ug/mL): 1.02 | NF-kB SEAP reporter activity (RAW-Dual [2]; [6]): 0.517 | NF-kB SEAP reporter activity (RAW-Dual [2]; [7]): 0.99 | NF-kB SEAP reporter activity (RAW-Dual [2]; [8]): 1.14

CCCOc1ccc(S(=O)(=O)NCCC2CCCN2C)cc1-c1nc(=O)c2c([nH]1)c(CCC)nn2C (stereo unspecified)
NF-kB SEAP reporter activity (RAW-Dual [1]; [4]): 1.42 | NF-kB SEAP reporter activity (RAW-Dual [1]; [5]): 1.28

COc1cc(F)c(F)c(Nc2ccc(I)cc2F)c1NS(=O)(=O)C1(CC(O)CO)CC1 (stereo unspecified) (library stock concentration (final ~1000-fold dilution): 10 mM)
NF-kB SEAP reporter activity (RAW-Dual [2]; agonist: LPS (TLR4) 0.1 ug/mL): 1.01 | NF-kB SEAP reporter activity (RAW-Dual [2]; [6]): 0.915 | NF-kB SEAP reporter activity (RAW-Dual [2]; [7]): 0.342 | NF-kB SEAP reporter activity (RAW-Dual [2]; [8]): 0.427

COc1cc(F)c(F)c(Nc2ccc(I)cc2F)c1NS(=O)(=O)C1(CC(O)CO)CC1 (stereo unspecified)
NF-kB SEAP reporter activity (RAW-Dual [1]; [4]): 0.885 | NF-kB SEAP reporter activity (RAW-Dual [1]; [5]): 0.968

Cl.Cl.Fc1ccc(C(c2ccc(F)cc2)N2CCN(C/C=C/c3ccccc3)CC2)cc1
NF-kB SEAP reporter activity (RAW-Dual [1]; [4]): 1.99 | NF-kB SEAP reporter activity (RAW-Dual [1]; [5]): 1.65

Cl.Cl.Fc1ccc(C(c2ccc(F)cc2)N2CCN(C/C=C/c3ccccc3)CC2)cc1 (library stock concentration (final ~1000-fold dilution): 10 mM)
NF-kB SEAP reporter activity (RAW-Dual [2]; agonist: LPS (TLR4) 0.1 ug/mL): 2.45 | NF-kB SEAP reporter activity (RAW-Dual [2]; [6]): 1.44 | NF-kB SEAP reporter activity (RAW-Dual [2]; [7]): 0.829 | NF-kB SEAP reporter activity (RAW-Dual [2]; [8]): 1.09

COC12C(COC(N)=O)C3=C(C(=O)C(C)=C(N)C3=O)N1CC1NC12 (stereo unspecified) (library stock concentration (final ~1000-fold dilution): 10 mM)
NF-kB SEAP reporter activity (RAW-Dual [2]; agonist: LPS (TLR4) 0.1 ug/mL): 2.79 | NF-kB SEAP reporter activity (RAW-Dual [2]; [6]): 2.71 | NF-kB SEAP reporter activity (RAW-Dual [2]; [7]): 1.89 | NF-kB SEAP reporter activity (RAW-Dual [2]; [8]): 3.31

COC12C(COC(N)=O)C3=C(C(=O)C(C)=C(N)C3=O)N1CC1NC12 (stereo unspecified)
NF-kB SEAP reporter activity (RAW-Dual [1]; [4]): 1.82 | NF-kB SEAP reporter activity (RAW-Dual [1]; [5]): 1.79

CCN(CC)CCNC(=O)c1c(C)[nH]c(/C=C2/C(=O)Nc3ccc(-c4csc(-c5ccccc5)n4)cc32)c1C (library stock concentration (final ~1000-fold dilution): 10 mM)
NF-kB SEAP reporter activity (RAW-Dual [3]; agonist: LPS (TLR4) 0.1 ug/mL): 0.882 | NF-kB SEAP reporter activity (RAW-Dual [3]; [6]): 0.397 | NF-kB SEAP reporter activity (RAW-Dual [3]; [7]): 0.37 | NF-kB SEAP reporter activity (RAW-Dual [3]; [8]): 0.645

CCN(CC)CCNC(=O)c1c(C)[nH]c(/C=C2/C(=O)Nc3ccc(-c4csc(-c5ccccc5)n4)cc32)c1C
NF-kB SEAP reporter activity (RAW-Dual [1]; [9]): 1.35 | NF-kB SEAP reporter activity (RAW-Dual [1]; [10]): 1.55

COc1ccc(NC(=O)c2ccc(C(=N)N(C)C)cc2)c(C(=O)Nc2ccc(Cl)cn2)c1.O=C(O)/C=C\C(=O)O
NF-kB SEAP reporter activity (RAW-Dual [1]; [5]): 0.953

COc1ccc(NC(=O)c2ccc(C(=N)N(C)C)cc2)c(C(=O)Nc2ccc(Cl)cn2)c1.O=C(O)/C=C\C(=O)O (library stock concentration (final ~1000-fold dilution): 10 mM)
NF-kB SEAP reporter activity (RAW-Dual [2]; agonist: LPS (TLR4) 0.1 ug/mL): 0.955 | NF-kB SEAP reporter activity (RAW-Dual [2]; [6]): 0.994 | NF-kB SEAP reporter activity (RAW-Dual [2]; [7]): 1.1 | NF-kB SEAP reporter activity (RAW-Dual [2]; [8]): 1.06

COc1cc2c(Oc3ccc4[nH]c(C)cc4c3F)ccnc2cc1OCC1(N)CC1.Cl.Cl (library stock concentration (final ~1000-fold dilution): 10 mM)
NF-kB SEAP reporter activity (RAW-Dual [3]; agonist: LPS (TLR4) 0.1 ug/mL): 1.7 | NF-kB SEAP reporter activity (RAW-Dual [3]; [6]): 0.29 | NF-kB SEAP reporter activity (RAW-Dual [3]; [7]): 1.17 | NF-kB SEAP reporter activity (RAW-Dual [3]; [8]): 1.74

COc1cc2c(Oc3ccc4[nH]c(C)cc4c3F)ccnc2cc1OCC1(N)CC1.Cl.Cl
NF-kB SEAP reporter activity (RAW-Dual [1]; [9]): 1.53 | NF-kB SEAP reporter activity (RAW-Dual [1]; [10]): 1.89

COc1cc2c(Oc3ccc4[nH]c(C)cc4c3F)ncnc2cc1OCCCN1CCCC1.O=C(O)/C=C\C(=O)O (library stock concentration (final ~1000-fold dilution): 10 mM)
NF-kB SEAP reporter activity (RAW-Dual [3]; agonist: LPS (TLR4) 0.1 ug/mL): 2.81 | NF-kB SEAP reporter activity (RAW-Dual [3]; [6]): 0.402 | NF-kB SEAP reporter activity (RAW-Dual [3]; [7]): 1.61 | NF-kB SEAP reporter activity (RAW-Dual [3]; [8]): 1.15

COc1cc2c(Oc3ccc4[nH]c(C)cc4c3F)ncnc2cc1OCCCN1CCCC1
NF-kB SEAP reporter activity (RAW-Dual [1]; [9]): 1.98 | NF-kB SEAP reporter activity (RAW-Dual [1]; [10]): 1.96

COc1cc2c(Oc3ccc4[nH]c(C)cc4c3F)ncnc2cc1OCCCN1CCCC1.O=C(O)/C=C\C(=O)O
NF-kB SEAP reporter activity (RAW-Dual [1]; [10]): 2.65

COc1cc2c(Oc3ccc4[nH]c(C)cc4c3F)ncnc2cc1OCCCN1CCCC1 (library stock concentration (final ~1000-fold dilution): 10 mM)
NF-kB SEAP reporter activity (RAW-Dual [3]; agonist: LPS (TLR4) 0.1 ug/mL): 0.671 | NF-kB SEAP reporter activity (RAW-Dual [3]; [6]): 0.212 | NF-kB SEAP reporter activity (RAW-Dual [3]; [7]): 1.03 | NF-kB SEAP reporter activity (RAW-Dual [3]; [8]): 1.37

— the supplement of paper PMC10037445
